High-throughput results deposited in PubChem BioAssay by University of Kansas High Throughput Screening Laboratory.
mHTT CaM bind: disrupts binding of mutant huntingtin to calmodulin; AlphaScreen His-mHTT/GST-CaM binding, luminescence; AID 1671202; inhibition, % at 15 µM; P42858; hit rate 3.6% among 190,000
Pf apPOL inh: Pf-apPOL DNA polymerase inhibition; inhibition, % at 10 µM; hit rate 0.25% among 210,000; Recombinant Pf-apPOL, molecular beacon fluorescence, 1.5 h
Of the large screens only hits and unclear results are named; the others gave an inactive call; ! = a repeat was not active. Hits are enriched below; roughly 3.6% of the tested compounds scored in any of these assays. Rule as the data show it: active = inhibition above about 50%; inactive = the rest.

COc1ccc(NC(=O)N(CCCN2CCOCC2)Cc2cccnc2)c(OC)c1	Pf apPOL inh 68
C#CC(C=CC)OC(=O)c1ccccc1C(=O)O (configuration not stated)	Pf apPOL inh 53 (no result: mHTT CaM bind)
Cc1cccc(N=c2scc(-c3ccc(F)cc3)n2CCO)c1	mHTT CaM bind 65.0
COC1CCCc2oc(-c3ccsc3)c(C#CCO)c21 (configuration not stated)	mHTT CaM bind 52.2
N#CCC[C@H]1CC[C@]2(CCCN(Cc3ccccc3)C2)O1	none
O=S(=O)(c1ccccc1)N1N=C(c2cccs2)CC1c1ccc(Br)cc1 (configuration not stated)	none
CCc1n[nH]c(CC)c1NC(=O)c1cccc(OC)c1	none
Nc1ccc(N=Nc2ccccc2)c(N)n1	mHTT CaM bind 52 (no result: Pf apPOL inh)
COc1ccc(C2/C=C\CN(C(=O)C3CCCCC3)[C@@H](C)C(=O)N2Cc2ccc(F)cc2)cc1 (some centres not stated)	none
Cn1nc(CC(=O)Nc2cccc(F)c2)c2ccccc2c1=O	none
CC12CCC(c3nnc(SCC(=O)Nc4ccccc4Cl)nc31)C2(C)C (configuration not stated)	none
Cn1ncc([N+](=O)[O-])c1C(=O)Nc1ccc(Br)cc1	none
COc1ccc(CN(CCC(c2ccc3c(c2)OCO3)c2ccccc2OC)C(C)=O)cc1OC (configuration not stated)	mHTT CaM bind 68
O=C(Cc1c[nH]c2ncccc12)NCc1ccc(C(F)(F)F)cc1	Pf apPOL inh 86
O=C(Nc1cccc(-c2nc3ncccc3o2)c1)c1cccc(Cl)c1Cl	none
COc1cccc(C2=CC(c3cc(OC)c(OC)c(OC)c3)n3ncnc3N2)c1 (configuration not stated)	none
COc1cc(C)nc(N(Cc2ccccc2)S(=O)(=O)c2ccccc2)n1	none
COc1ccc(OC)c(NC(=O)CCN2CCCC2)c1	none
Cc1ccc(NC(=O)c2cc(S(=O)(=O)NC3CCCC3)ccc2F)cc1Cl	none
Cc1cccc(C)c1NC(=O)c1ccc(N(Cc2ccc(Cl)cc2)S(C)(=O)=O)cc1	none
Cc1[nH]nc2nc(SCC(=O)NCc3ccco3)n(-c3ccc(Br)cc3)c(=N)c12	mHTT CaM bind 80
Cc1scc2nc(C(=O)NCc3ccc(F)cc3)nc(N(C)C)c12	mHTT CaM bind 87
COc1ccc(CNC(=O)C2CN(S(=O)(=O)c3cccnc3)CC23CCCCC3)cc1 (configuration not stated)	none
CCCC(C)C(=O)Nc1ccc(OCC)cc1 (configuration not stated)	mHTT CaM bind 100.0
COC(=O)c1cc(Br)cc2ccccc12	Pf apPOL inh 63.5
CC(C)Sc1cccc(-c2nnc(NC(=O)c3cc(-c4ccco4)on3)o2)c1	none
Cc1ccc(SCc2nc3nc(C)cc(C)n3c2Br)cc1	none
O=C(OCc1cn([C@@H]2C[C@H](c3ccc(Cl)cc3)N(CC3CCCCC3)C[C@H]2O)nn1)c1ccccc1	none
Cc1ccc(N=Cc2cc3c(cc2[N+](=O)[O-])OCO3)c(C)c1	mHTT CaM bind 76
CC(=O)NC(c1cccc(Cl)c1)c1cc(Cl)c2cccnc2c1O (configuration not stated)	mHTT CaM bind 100.0
CCN1c2cc(F)ccc2C(=O)NC12CCN(C(=O)c1ccc(C)cc1)CC2	none
Cc1cc(COC(=O)C2N3C(=O)[C@@H](NC(=O)COc4ccccc4)[C@H]3SC2(C)C)on1 (some centres not stated)	none
O=C(Nc1cncc(C#Cc2ccccc2)c1)Nc1cccc(C(F)(F)F)c1	none (no result: mHTT CaM bind)
CCc1ccc(N(CC(=O)NCc2ccco2)S(C)(=O)=O)cc1	none
O=c1cc2oc3cc(O)c(O)cc3c(-c3ccccc3O)c-2cc1O	mHTT CaM bind 84.6
CCC(=O)NCc1nc2c(n1C)CN(S(=O)(=O)c1ccc(OC)cc1)CC2	none
Cc1ccc(-c2nc(N3CCOCC3)c3ccccc3n2)cc1	none
O=C1C(=Cc2cc(Cl)cc3c2OCOC3)Oc2c1ccc(O)c2CN1CCOCC1	none
COc1cccc(C2C3CC(C(C)(C)C)CC=C3C(C#N)=C(N)C2(C#N)C#N)c1O (configuration not stated)	none
O=[N+]([O-])c1ccc(Nc2nc(-c3ccccn3)cs2)cc1	none
O=C(Cc1cccs1)N1CCCC(c2ccnc(Nc3cccc(F)c3)n2)C1 (configuration not stated)	mHTT CaM bind 75
CC(C)Oc1ccc(C(=O)Nc2c3c(nn2-c2cccc(Cl)c2)CS(=O)(=O)C3)cc1	none
COc1ccc(OC)c(C2C=C(c3cccc(Br)c3)Nc3nnnn32)c1 (configuration not stated)	mHTT CaM bind 56.0
O=[N+]([O-])c1ccc(NCc2ccccc2)c([N+](=O)[O-])c1	none (no result: mHTT CaM bind)
COCC(=O)NCc1ccc2c(c1)cc(C)n2C	none
Nc1nccc(-c2cc(-c3cccc(C(F)(F)F)c3)no2)n1	none (no result: mHTT CaM bind)
O=[N+]([O-])c1cc(F)c(N2CCOCC2)cc1N1CCOCC1	none
Cc1cc(-c2nnc(SCC(=O)Nc3ccc(Cl)cn3)o2)c(C)o1	none
O=C1CCCC2=C1C(c1cccc(Br)c1)C1=C(CCCC1=O)N2	none
Cc1cc(I)ccc1NC(=O)c1cc2ccccc2o1	none
CC(C)N1C/C(=C\c2cccs2)C(=O)/C(=C/c2cccs2)C1	mHTT CaM bind 54!
COc1cccc(-c2coc3cc4oc(=O)c5c(c4cc23)CCCC5)c1	none
